Drawing on publication PMC4081100, “A DNA-binding-site landscape and regulatory network analysis for NAC transcription factors in Arabidopsis thaliana”, this text covers binding signal for seven sequences.

Common to all, as to test: universal protein binding microarray (PBM); transcription factors of Arabidopsis thaliana; high values mean tight binding
Holding throughout (details): protein: recombinant; tags: GST; chain copies: 2; dsDNA, one strand shown

For one assay, the target named is T1, GST-ANAC092(1-176) (Arabidopsis thaliana, UniProt Q9FKA0 1-176).
T1 sequence: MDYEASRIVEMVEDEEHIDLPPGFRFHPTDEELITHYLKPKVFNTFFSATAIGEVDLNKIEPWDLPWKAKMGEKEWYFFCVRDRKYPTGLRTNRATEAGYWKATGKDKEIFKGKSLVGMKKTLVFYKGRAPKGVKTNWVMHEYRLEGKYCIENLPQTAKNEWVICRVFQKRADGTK
Summed up:
(§1)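 For zinc-finger proteins, zinc acetate was added while GST-tagged NAC-domain, full-length or DNA-binding-domain proteins were induced in cells. Purification used glutathione–Sepharose 4B, and quantification used A280 or anti-GST western blot. Custom all-10-mer Agilent 4 × 180K arrays, made double-stranded by primer extension, each received a protein at 200 to 500 nM final in duplicate. Scoring covered gapped and ungapped 8-mers, with binding given as the normalised enrichment score (E-score).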

The target of another assay is GST-NTL6(1-168) (Arabidopsis thaliana, UniProt Q9SCK6 1-168). Summed up: as §1
Chain of GST-NTL6(1-168) (Q9SCK6 1-168): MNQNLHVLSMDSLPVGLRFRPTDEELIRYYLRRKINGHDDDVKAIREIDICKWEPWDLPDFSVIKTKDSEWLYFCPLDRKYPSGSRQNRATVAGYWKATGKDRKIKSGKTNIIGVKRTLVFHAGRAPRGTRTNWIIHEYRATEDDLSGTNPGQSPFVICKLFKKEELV
For a further assay, the target named is T2, GST-ANAC019 NAC domain (Arabidopsis thaliana, UniProt Q9C932 14-162).
T2 sequence: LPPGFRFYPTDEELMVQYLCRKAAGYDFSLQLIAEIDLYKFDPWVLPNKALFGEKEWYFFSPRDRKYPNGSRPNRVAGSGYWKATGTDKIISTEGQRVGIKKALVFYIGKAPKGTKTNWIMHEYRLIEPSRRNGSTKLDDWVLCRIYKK
Summed up: as §1

The target of a further assay is T3, GST-ANAC055(1-171) (Arabidopsis thaliana, UniProt Q9LDY8 1-171).
T3 sequence: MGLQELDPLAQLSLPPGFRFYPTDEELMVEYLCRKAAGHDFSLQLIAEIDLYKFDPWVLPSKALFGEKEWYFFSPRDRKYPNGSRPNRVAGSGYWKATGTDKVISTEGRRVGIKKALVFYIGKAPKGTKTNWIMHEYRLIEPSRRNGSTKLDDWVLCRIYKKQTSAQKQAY
Summed up:
as §1

The target in the next assay is T4, GST-ATAF1 NAC domain (Arabidopsis thaliana, UniProt Q39013 7-158).
T4 sequence: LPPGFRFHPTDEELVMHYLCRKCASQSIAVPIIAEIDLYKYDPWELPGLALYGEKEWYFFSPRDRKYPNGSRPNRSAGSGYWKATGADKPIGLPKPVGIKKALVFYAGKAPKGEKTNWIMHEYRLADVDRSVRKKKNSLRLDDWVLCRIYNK
Summed up: as §1

In assay [1] the target is T5, GST-ANAC092(1-285) full length (Arabidopsis thaliana, UniProt Q9FKA0 1-285).
T5 sequence: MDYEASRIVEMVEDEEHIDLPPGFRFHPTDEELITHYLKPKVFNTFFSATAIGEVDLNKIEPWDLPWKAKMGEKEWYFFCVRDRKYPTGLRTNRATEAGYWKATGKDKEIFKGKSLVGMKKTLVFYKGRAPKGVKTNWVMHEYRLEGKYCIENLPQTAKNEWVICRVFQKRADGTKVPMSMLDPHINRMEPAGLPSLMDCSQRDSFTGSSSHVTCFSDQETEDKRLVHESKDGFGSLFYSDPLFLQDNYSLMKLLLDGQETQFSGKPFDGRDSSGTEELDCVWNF
Summed up:
as §1

The next assay deals with T6, GST-NAP(1-166) (Arabidopsis thaliana, UniProt O49255 1-166).
T6 sequence: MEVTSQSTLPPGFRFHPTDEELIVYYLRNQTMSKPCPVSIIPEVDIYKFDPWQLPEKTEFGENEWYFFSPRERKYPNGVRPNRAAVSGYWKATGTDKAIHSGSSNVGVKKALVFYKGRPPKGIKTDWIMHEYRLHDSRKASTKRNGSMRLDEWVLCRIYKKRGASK
Summed up: as §1

Another assay has as its target T7, GST-NST2(1-184) (Arabidopsis thaliana, UniProt Q9M274 1-184).
T7 sequence: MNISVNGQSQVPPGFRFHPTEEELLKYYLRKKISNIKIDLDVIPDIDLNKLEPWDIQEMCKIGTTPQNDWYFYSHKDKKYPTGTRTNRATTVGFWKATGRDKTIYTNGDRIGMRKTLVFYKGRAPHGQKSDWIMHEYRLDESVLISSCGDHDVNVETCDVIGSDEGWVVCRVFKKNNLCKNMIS
Summed up: as §1

A further assay deals with T8, GST-NTL8 NAC domain (Arabidopsis thaliana, UniProt Q9XIN7 14-156).
T8 sequence: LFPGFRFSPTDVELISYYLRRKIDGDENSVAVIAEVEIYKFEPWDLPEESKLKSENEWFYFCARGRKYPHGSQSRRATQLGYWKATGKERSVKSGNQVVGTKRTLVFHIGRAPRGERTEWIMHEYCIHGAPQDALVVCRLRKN
Summed up:
as §1

The target of the next assay is T9, GST-SND1(1-203) (Arabidopsis thaliana, UniProt Q9LPI7 1-203).
T9 sequence: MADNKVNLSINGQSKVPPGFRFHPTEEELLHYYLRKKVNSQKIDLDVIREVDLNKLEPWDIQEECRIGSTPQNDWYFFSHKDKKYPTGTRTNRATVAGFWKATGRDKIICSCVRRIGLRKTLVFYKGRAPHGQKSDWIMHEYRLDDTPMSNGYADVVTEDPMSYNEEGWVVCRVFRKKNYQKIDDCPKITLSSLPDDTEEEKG
Summed up:
as §1

The target of the next assay is T10, GST-VND3 NAC domain (Arabidopsis thaliana, UniProt Q9FH59 12-162).
T10 sequence: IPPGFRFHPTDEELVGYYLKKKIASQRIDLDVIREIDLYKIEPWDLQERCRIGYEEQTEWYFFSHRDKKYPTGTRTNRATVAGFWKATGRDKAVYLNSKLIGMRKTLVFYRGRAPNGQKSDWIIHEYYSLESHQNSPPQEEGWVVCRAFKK
Summed up: as §1

A further assay addresses T11, GST-VND7 NAC domain (Arabidopsis thaliana, UniProt Q9C8W9 9-158).
T11 sequence: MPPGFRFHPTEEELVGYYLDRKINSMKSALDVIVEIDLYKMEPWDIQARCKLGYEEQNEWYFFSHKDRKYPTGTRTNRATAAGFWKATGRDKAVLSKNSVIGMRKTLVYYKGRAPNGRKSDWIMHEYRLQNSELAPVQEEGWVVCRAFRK
Summed up: as §1

With GTTACGTA, the binding signal was 0.463 E-score with GST-ANAC092(1-176); 0.214 E-score with GST-NTL6(1-168); 0.482 E-score with GST-ANAC019 NAC domain; 0.473 E-score with GST-ANAC055(1-171); 0.463 E-score with GST-ATAF1 NAC domain; 0.456 E-score in [1]. Further, the binding signal with GST-NAP(1-166) was found to be 0.483 E-score; with GST-NST2(1-184), 0.337 E-score; in the assay with GST-NTL8 NAC domain, 0.319 E-score; with GST-SND1(1-203) it was 0.442 E-score; in the assay with GST-VND3 NAC domain it was 0.471 E-score; with GST-VND7 NAC domain, 0.477 E-score.
Take GAAACGTA: the binding signal with GST-ANAC092(1-176) came out at 0.355 E-score; in the assay with GST-NTL6(1-168) it was 0.0734 E-score; with GST-ANAC019 NAC domain, 0.241 E-score; with GST-ANAC055(1-171), 0.219 E-score; with GST-ATAF1 NAC domain, 0.224 E-score; in assay [1], 0.411 E-score. Further, the binding signal with GST-NAP(1-166) was found to be 0.223 E-score; in the assay with GST-NST2(1-184), 0.212 E-score; in the assay with GST-NTL8 NAC domain it was 0.288 E-score; with GST-SND1(1-203), 0.435 E-score; in the assay with GST-VND3 NAC domain, 0.332 E-score; with GST-VND7 NAC domain, 0.268 E-score.
Take CTAAGTAA: the binding signal with GST-ANAC092(1-176) came to 0.2 E-score; with GST-NTL6(1-168), 0.49 E-score; in the assay with GST-ANAC019 NAC domain it was 0.0529 E-score; with GST-ANAC055(1-171), 0.0945 E-score; in the assay with GST-ATAF1 NAC domain it was 0.107 E-score; in assay [1], 0.3 E-score. The binding signal with GST-NAP(1-166) is 0.188 E-score; in the assay with GST-NST2(1-184), 0.225 E-score; in the assay with GST-NTL8 NAC domain, 0.216 E-score; in the assay with GST-SND1(1-203), 0.394 E-score; in the assay with GST-VND3 NAC domain it was 0.238 E-score; with GST-VND7 NAC domain, 0.209 E-score.
For the sequence ACGTAACC, the binding signal with GST-ANAC092(1-176) amounted to 0.442 E-score; with GST-NTL6(1-168) it was 0.149 E-score; with GST-ANAC019 NAC domain, 0.389 E-score; with GST-ANAC055(1-171) it was 0.412 E-score; in the assay with GST-ATAF1 NAC domain, 0.389 E-score; in assay [1], 0.463 E-score. Also, the binding signal in the assay with GST-NAP(1-166) came to 0.43 E-score; in the assay with GST-NST2(1-184) it was 0.338 E-score; with GST-NTL8 NAC domain, 0.328 E-score; with GST-SND1(1-203) it was 0.392 E-score; in the assay with GST-VND3 NAC domain it was 0.409 E-score; with GST-VND7 NAC domain it was 0.414 E-score.
With GCACGAAA, the binding signal with GST-ANAC092(1-176) came to 0.401 E-score; with GST-NTL6(1-168), 0.0615 E-score; with GST-ANAC019 NAC domain it was 0.253 E-score; with GST-ANAC055(1-171), 0.197 E-score; in the assay with GST-ATAF1 NAC domain, 0.165 E-score; in assay [1] it was 0.441 E-score. Besides, the binding signal in the assay with GST-NAP(1-166) was 0.245 E-score; with GST-NST2(1-184), 0.0864 E-score; with GST-NTL8 NAC domain it was 0.0576 E-score; with GST-SND1(1-203) it was 0.211 E-score; with GST-VND3 NAC domain, 0.173 E-score; with GST-VND7 NAC domain it was 0.145 E-score.
Consider ACGTTTTC, for which the binding signal in the assay with GST-ANAC092(1-176) was found to be 0.382 E-score; with GST-NTL6(1-168) it was 0.196 E-score; with GST-ANAC019 NAC domain it was 0.248 E-score; with GST-ANAC055(1-171), 0.304 E-score; with GST-ATAF1 NAC domain it was 0.336 E-score; in [1], 0.401 E-score. The binding signal was found to be 0.29 E-score with GST-NAP(1-166); 0.32 E-score in the assay with GST-NST2(1-184); 0.225 E-score in the assay with GST-NTL8 NAC domain; 0.322 E-score with GST-SND1(1-203); 0.303 E-score with GST-VND3 NAC domain; 0.327 E-score with GST-VND7 NAC domain.
With TTACGAAA, the binding signal with GST-ANAC092(1-176) worked out at 0.396 E-score; with GST-NTL6(1-168) it was 0.121 E-score; with GST-ANAC019 NAC domain, 0.248 E-score; in the assay with GST-ANAC055(1-171), 0.221 E-score; with GST-ATAF1 NAC domain it was 0.278 E-score; in [1], 0.409 E-score. In addition, the binding signal with GST-NAP(1-166) is 0.087 E-score; with GST-NST2(1-184), 0.227 E-score; with GST-NTL8 NAC domain, 0.067 E-score; with GST-SND1(1-203), 0.434 E-score; with GST-VND3 NAC domain, 0.26 E-score; in the assay with GST-VND7 NAC domain it was 0.233 E-score.
